# Reference: PubChem BioAssay (NCI)
# About 83,000 compounds went through this panel and 20% of them were active in at least one assay; those are over-represented in the sample as a whole.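 Negative percent growth values reflect cell death: -40 means 40% of the cells present at the start died, and -100 means all died.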 Activity calls are given as the source filed them.
# Tested on: NCI-H460 lung
# Assay: NCI-60 one-dose screen, 48 h (100 = growth as untreated, 0 = no growth, -100 = all killed)
# Conditions: 10 µM unless noted
# Protocol: Growth inhibition of the NCI-H460 human Non-Small Cell Lung tumor cell line is measured as a screen for anti-cancer activity. Cells are grown in 96 well plates and exposed to the test compound for 48 hours. Compounds are tested at a single concentration, which is 10^-5 M for most compounds. The reported endpoint is percent growth (GI% or GIPRCNT), where numbers from 0 - 100% represent growth inhibition, and numbers from -100% - 0 represent cell death. For example, a value of 40 represents 60% growth inhibition. A value of 0 means no net growth occurred over the course of the experiment. A value of -40 indicates 40% of cells at the beginning of the experiment died by the end of the experiment. A value of -100 means all cells are dead at the end of the experiment.
# NCI-60 Human Tumor Cell Lines Screen was performed using the standard one-dose NCI protocol, which is described in more detail at https://dtp.cancer.gov/discovery_development/nci-60/default.htm.
# Compounds with GIPRCNT values below 10 were considered active. Activity score was based on GIPRCNT using the following formula: […]
# Score is 0 for GIPRCNT values of 100 or above, 50 for GIPRCNT values of 0, and 100 for GIPRCNT values of -100.
row,SMILES,growth
1,Cc1ccc([N+](=O)[O-])cc1NC(=O)Nc1cccc(F)c1,47.2% (inactive)
2,Nc1ccc(C2=NN(c3ccccc3)C(c3ccc(Cl)cc3)C2)cc1 (stereo not given),99.4% (inactive)
3,O=C1/C(=C/c2ccc([N+](=O)[O-])o2)Oc2ccc(Br)cc21,107% (inactive)
4,OCCOc1c(Cl)cc(Cl)cc1Cl,108% (inactive)
5,COc1ccc(-c2cncn2-c2ccc(-c3nc4cc(OC)c(OC)c(OC)c4s3)cc2)cc1N,51.4% (inactive)
6,COc1ccc(-c2cc(C(=O)Nc3nc4cc(C)c(C)cc4s3)nc3cc(-c4ccccc4)nn23)cc1OC,112% (inactive)
7,COc1ccc2c(c1)/C(=C\c1c[nH]c3ccc(F)cc13)C(=O)N2,87.7% (inactive)
8,CCCCCCCC/C=C/CCCCCCCC1=NC(C)(C)CN1CC(C)O (stereo not given),-34.9% (active)
9,O=c1cc(-c2cccnc2)oc2c1ccc1ccccc12,70.4% (inactive)
10,Cc1[nH]n(C(N)=S)c(=O)c1N=Nc1ccc(F)c(Cl)c1,114% (inactive)
11,O=C(NCCCO)c1cc(Cl)ccc1O,9.74% (active)
12,O=C(/C=C/c1ccc(Cl)cc1)c1ccccc1,107% (inactive)
13,COC(=O)[C@]1(C(C)C)N[C@H](c2cn(-c3ccccc3)nc2-c2ccccc2)[C@@H]2C(=O)N(c3ccc(Cl)cc3)C(=O)[C@@H]21,105% (inactive)
14,CC(=O)c1ccc2c3c(n(C)c2c1)CCCC3,84.9% (inactive)
15,O=C(Nc1ccccc1Cl)c1cnc2ccc(C3CCNCC3)cn12,86.4% (inactive)
16,CCCCCCCCCCCCNc1ncnc2[nH]ncc12,79.2% (inactive)
17,COc1cc(OC)c2sc(-c3ccc(-n4cncc4-c4ccc(N)cc4)cc3)nc2c1,78.7% (inactive)
18,CC(=O)Oc1c(C)c(OC(C)=O)c2c(c1C(C)=O)OC1CC(=O)C(C(C)=O)=C(O)C21C (stereo not given),94.9% (inactive)
19,COc1cc(/C=C/C(=O)Nc2ccc3c(c2)/C(=C\c2cccn2C)C(=O)N3)cc(OC)c1OC,55.4% (inactive)
20,CCCCn1c(Cc2ccc(Cl)cc2)nc2cc(OC)c(OC)cc2c1=O,90.6% (inactive)

row,SMILES,growth
1,COc1ccc(C2=NN(C(=O)c3cc(OC)c(OC)c(OC)c3)C(c3ccc(C#N)cc3)C2)cc1OC (stereo not given),9.81% (active)
2,COc1ccc(C2CC(c3cccc(Nc4ccnc5cc(Cl)ccc45)c3)=NN2C=O)cc1 (stereo not given),11.2% (inactive)
3,C[C@]12C[C@H](O)[C@H]3[C@@H](CCC4=CC(=O)CC[C@@]43C)[C@@H]1CC[C@@H]2C(=O)CO,103% (inactive)
4,COc1ccc(-c2nc3sccn3c2-c2ccnc(S(C)(=O)=O)n2)cc1,88.9% (inactive)
5,CN(CC(=O)Nc1nc2ccccc2[nH]1)S(=O)(=O)c1ccc(Cl)cc1,45.3% (inactive)
6,COc1ccc(/C=N/NC(=O)c2ccc(S(C)(=O)=O)cc2)cc1OC,109% (inactive)
7,Nc1cc(Cl)c(S(N)(=O)=O)cc1S(N)(=O)=O,106% (inactive)
8,Cc1nn(-c2ccccc2)c2nc(Cl)c(/C=C/C(=O)c3ccccc3)c(-c3ccccc3)c12,106% (inactive)
9,c1ccc(-c2nn[nH]n2)c(-c2ccc(CN3CCN(c4nsc5ccccc45)CC3)cc2)c1,98.4% (inactive)
10,COC(=O)CCC1=C(C)C(C)=N/C1=C\c1[nH]c(-c2ccc[nH]2)cc1OC,0.969% (active)
11,CSc1nnc(C2=CC(=O)c3ccccc3C2=O)n1-c1ccccc1,83.6% (inactive)
12,O=c1ccn(C2OC(CO)C(O)C2F)c(=O)[nH]1 (stereo not given),113% (inactive)
13,O=C1NC(=O)/C(=C\c2ccccc2)C2=C1CCCC2,85.5% (inactive)
14,CCCCCCCCCCCCCCCCCc1nccn1CCO,24.6% (inactive)
15,O=C1/C(=C/c2ccc([N+](=O)[O-])s2)Oc2ccc(Br)cc21,-51.9% (active)
16,COc1ccc2nc(-c3ccc(-n4cncc4-c4ccc(OC)c(N)c4)cc3)sc2c1,100% (inactive)
17,C=Cc1nn2c(CCC(=O)c3nc4ccccc4[nH]3)nnc2s1,105% (inactive)
18,O=C(CSc1nnc(Nc2ccccc2)s1)NCCc1ccc(F)cc1,105% (inactive)
19,Oc1ccccc1/C=N\Nc1ccccc1,30.9% (inactive)
20,Cc1nn(-c2ccccc2)c(Cl)c1C(CC(=O)c1ccc(Cl)cc1)CC(=O)c1ccc(Cl)cc1,90.1% (inactive)
